The source of these data is the supplement of paper PMC10849652.

About 7,900 targets were measured; listed, in parts, are those with a hit and a random draw of the rest. About 0.6% of all pairs of compound and target were hits.

Sequence of UniProt Q8TDY2 (Q8TDY2 whole entry, looked up): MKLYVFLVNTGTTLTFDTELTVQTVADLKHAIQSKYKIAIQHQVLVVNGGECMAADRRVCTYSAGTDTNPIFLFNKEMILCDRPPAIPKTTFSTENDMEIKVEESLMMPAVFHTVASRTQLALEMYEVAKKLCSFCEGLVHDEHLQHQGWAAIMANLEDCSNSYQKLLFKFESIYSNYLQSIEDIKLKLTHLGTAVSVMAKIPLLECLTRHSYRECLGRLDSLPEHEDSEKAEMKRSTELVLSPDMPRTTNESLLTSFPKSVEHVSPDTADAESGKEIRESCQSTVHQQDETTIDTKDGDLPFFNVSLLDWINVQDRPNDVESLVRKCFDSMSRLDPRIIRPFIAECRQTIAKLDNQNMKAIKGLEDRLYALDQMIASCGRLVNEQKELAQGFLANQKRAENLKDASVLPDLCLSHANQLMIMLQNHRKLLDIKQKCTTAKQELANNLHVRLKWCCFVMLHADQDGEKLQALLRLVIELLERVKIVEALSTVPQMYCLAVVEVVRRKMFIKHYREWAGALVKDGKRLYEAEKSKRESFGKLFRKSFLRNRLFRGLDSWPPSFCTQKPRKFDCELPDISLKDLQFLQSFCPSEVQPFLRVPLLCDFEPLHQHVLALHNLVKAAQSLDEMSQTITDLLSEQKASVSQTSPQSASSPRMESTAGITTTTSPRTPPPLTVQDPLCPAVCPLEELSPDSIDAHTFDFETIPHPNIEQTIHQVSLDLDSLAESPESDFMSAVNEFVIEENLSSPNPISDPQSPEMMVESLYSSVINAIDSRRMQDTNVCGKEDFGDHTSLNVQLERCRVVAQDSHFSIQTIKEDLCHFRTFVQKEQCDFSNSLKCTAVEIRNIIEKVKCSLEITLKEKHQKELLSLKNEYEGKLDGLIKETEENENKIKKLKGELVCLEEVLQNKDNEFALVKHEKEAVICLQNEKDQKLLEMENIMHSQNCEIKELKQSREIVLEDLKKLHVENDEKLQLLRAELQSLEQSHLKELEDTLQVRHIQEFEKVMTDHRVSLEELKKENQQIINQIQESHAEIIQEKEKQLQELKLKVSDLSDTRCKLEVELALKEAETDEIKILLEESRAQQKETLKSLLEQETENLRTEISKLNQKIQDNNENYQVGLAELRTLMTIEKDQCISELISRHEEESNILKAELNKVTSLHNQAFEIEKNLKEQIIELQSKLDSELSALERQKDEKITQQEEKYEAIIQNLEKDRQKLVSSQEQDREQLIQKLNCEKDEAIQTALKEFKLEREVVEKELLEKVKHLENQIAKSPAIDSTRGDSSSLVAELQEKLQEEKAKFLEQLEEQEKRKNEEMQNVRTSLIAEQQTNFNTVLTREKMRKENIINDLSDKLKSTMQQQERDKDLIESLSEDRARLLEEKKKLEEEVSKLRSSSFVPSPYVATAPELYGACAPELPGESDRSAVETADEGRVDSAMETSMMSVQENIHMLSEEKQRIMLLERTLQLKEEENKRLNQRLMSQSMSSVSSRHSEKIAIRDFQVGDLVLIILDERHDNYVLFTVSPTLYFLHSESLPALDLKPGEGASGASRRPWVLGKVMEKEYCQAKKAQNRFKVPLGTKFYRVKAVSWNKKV
Sequence of UniProt O75792 (O75792 whole entry, looked up): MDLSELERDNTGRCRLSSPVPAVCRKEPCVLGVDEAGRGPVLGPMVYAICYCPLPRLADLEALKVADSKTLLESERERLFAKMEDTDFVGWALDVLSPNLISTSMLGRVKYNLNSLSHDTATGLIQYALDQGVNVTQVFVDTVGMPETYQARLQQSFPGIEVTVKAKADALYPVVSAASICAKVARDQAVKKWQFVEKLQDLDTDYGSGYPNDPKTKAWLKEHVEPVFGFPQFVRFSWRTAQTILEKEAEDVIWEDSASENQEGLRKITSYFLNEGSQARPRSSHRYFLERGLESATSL
Sequence of UniProt Q9NX18 (Q9NX18 whole entry, looked up): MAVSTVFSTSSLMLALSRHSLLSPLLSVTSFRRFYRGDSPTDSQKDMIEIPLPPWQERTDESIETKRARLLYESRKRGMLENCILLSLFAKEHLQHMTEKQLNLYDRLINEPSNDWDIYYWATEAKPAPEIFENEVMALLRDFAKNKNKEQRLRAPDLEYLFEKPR
Sequence of UniProt O95486 (O95486 whole entry, looked up): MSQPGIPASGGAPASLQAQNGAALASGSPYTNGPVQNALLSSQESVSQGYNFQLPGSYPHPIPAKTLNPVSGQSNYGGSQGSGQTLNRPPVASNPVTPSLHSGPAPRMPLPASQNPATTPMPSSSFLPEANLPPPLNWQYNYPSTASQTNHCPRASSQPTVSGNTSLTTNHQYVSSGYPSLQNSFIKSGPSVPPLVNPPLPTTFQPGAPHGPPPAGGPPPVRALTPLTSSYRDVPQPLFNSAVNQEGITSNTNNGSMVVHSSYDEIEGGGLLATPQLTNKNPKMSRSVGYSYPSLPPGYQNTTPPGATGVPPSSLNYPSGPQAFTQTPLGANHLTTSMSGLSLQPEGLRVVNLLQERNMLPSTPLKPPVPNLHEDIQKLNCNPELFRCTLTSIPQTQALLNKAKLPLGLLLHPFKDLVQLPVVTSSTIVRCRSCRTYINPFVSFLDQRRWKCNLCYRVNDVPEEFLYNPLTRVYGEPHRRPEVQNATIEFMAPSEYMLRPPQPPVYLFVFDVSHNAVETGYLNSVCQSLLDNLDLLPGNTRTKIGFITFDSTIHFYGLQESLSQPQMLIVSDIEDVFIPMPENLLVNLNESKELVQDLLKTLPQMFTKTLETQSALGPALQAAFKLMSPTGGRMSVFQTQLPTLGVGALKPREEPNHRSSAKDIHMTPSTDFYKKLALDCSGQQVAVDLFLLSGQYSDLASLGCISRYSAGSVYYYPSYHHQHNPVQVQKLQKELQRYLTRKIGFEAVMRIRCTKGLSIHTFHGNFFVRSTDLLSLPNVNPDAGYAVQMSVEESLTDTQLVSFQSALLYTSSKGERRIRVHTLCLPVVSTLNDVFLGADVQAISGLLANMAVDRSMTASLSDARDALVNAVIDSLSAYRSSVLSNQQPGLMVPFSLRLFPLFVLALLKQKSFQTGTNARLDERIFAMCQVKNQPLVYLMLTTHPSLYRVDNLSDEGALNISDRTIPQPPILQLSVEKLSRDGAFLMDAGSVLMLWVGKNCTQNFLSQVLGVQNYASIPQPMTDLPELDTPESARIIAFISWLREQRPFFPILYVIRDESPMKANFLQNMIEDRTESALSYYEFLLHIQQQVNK
Sequence of UniProt Q99719 (Q99719 whole entry, looked up): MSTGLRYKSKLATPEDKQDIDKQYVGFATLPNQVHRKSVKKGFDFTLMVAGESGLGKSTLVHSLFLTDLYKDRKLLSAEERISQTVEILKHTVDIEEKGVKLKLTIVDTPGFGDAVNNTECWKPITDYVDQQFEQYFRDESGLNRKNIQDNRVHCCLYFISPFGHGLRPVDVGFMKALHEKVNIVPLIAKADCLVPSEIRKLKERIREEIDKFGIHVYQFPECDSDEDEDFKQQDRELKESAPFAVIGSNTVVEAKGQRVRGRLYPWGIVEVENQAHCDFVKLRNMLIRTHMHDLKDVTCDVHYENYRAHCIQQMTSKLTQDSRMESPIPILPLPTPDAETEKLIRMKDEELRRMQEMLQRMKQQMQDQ
Sequence of UniProt O75116 (O75116 whole entry, looked up): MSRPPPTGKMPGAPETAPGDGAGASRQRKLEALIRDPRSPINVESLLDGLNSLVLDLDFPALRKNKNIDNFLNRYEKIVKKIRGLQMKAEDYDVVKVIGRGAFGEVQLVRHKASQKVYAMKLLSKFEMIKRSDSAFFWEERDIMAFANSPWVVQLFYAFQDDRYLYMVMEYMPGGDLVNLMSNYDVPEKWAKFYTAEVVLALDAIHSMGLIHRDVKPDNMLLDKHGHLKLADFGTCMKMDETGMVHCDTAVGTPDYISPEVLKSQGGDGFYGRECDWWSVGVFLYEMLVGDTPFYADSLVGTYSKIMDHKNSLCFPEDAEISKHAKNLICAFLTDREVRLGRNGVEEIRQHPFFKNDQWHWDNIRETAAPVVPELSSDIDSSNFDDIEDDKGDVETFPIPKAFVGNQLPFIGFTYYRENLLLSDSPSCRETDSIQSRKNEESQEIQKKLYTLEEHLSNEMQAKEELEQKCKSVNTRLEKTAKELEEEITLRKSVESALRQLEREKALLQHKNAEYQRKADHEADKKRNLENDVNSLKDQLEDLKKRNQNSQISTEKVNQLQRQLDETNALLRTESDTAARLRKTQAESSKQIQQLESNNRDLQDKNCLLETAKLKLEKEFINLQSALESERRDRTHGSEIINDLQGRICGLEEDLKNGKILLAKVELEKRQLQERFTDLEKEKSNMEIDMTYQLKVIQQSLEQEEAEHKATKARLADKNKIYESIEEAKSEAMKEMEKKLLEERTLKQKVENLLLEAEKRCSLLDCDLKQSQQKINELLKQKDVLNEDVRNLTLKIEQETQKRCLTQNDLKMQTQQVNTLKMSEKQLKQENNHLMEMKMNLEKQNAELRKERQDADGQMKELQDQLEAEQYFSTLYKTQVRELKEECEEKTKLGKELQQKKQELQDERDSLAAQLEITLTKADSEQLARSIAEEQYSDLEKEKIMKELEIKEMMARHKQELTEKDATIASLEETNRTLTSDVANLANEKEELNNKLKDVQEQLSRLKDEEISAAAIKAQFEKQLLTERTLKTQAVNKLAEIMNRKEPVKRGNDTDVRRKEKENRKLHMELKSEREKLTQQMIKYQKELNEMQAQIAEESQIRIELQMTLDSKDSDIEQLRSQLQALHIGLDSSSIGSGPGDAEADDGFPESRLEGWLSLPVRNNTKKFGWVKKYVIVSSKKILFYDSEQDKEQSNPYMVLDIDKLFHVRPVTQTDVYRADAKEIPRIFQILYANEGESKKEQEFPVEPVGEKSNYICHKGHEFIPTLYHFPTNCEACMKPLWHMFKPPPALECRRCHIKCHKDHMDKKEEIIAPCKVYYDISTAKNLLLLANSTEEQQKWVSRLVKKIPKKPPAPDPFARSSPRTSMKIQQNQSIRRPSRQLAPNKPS
Sequence of UniProt P63208 (P63208 whole entry, looked up): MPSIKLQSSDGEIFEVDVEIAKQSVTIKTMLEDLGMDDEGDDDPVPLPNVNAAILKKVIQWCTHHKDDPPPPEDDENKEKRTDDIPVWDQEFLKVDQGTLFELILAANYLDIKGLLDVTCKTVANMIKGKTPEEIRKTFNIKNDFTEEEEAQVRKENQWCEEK

Compound in this test: Cc1ccc(NC(=O)c2ccc(CN3CC[C@H](N(C)C)C3)c(C(F)(F)F)c2)cc1Nc1nccc(-c2cncnc2)n1 [bafetinib]
Nature of the test: log2 fold change, soluble protein after heating vs DMSO (PISA); higher = thermal stabilisation; K562 cells, 10 uM, 30 min; active = over 0.2 and 3.5 SD of the protein, either way, in both replicates (recomputed). The essentials:
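K562 cells at 2×10^6 cells/mL were treated with 10 μM compound for 30 min. Aliquots were heated for 3 min across 48°C-58°C, pooled, and extracted in PBS with 0.5% NP-40 at 4°C; soluble protein was the supernatant after 21,000xg for 90 min. Soluble protein was quantified by TMTpro 16plex LC-MS/MS with channel sums equalised, and reported as log2 fold change in thermal stability against DMSO controls, with values from duplicates.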
Regarding SIDT2 isoform 2 (UniProt Q8NBJ9), the log2 fold change was -0.24 (inactive).

ROR2 (UniProt Q01974): the log2 fold change was 0.024 (inactive).

Regarding RAP1GDS1 isoform 5 (UniProt P52306), the log2 fold change is 0.097 (inactive).

For the target SKP1 (UniProt P63208), the log2 fold change was -0.003 (inactive).

REL (UniProt Q04864): the log2 fold change was -0.185 (inactive).

Consider SERINC3 (UniProt Q13530), for which the log2 fold change was -0.031 (inactive).

With RPS9 (UniProt P46781), the log2 fold change was 0.318 (inactive).

As for RB1CC1 (UniProt Q8TDY2), the log2 fold change is -0.037 (inactive).

With SAFB2 (UniProt Q14151), the log2 fold change is 0.17 (inactive).

Consider RAB3IL1 (UniProt Q8TBN0), for which the log2 fold change is -0.025 (inactive).

Regarding RPS6KA1 isoform 2 (UniProt Q15418), the log2 fold change was -0.051 (inactive).

For the target RPRD1B (UniProt Q9NQG5), the log2 fold change is -0.036 (inactive).

Regarding RPS3 (UniProt P23396), the log2 fold change was 0.219 (inactive).

SEC24A (UniProt O95486): the log2 fold change is -0.018 (inactive).

Take SCCPDH (UniProt Q8NBX0): the log2 fold change was 0.161 (inactive).

As to RPS27A (UniProt P62979), the log2 fold change was 0.147 (inactive).

With ROCK2 (UniProt O75116), the log2 fold change is -0.033 (inactive).

SACM1L (UniProt Q9NTJ5): the log2 fold change was -0.011 (inactive).

RPA1 (UniProt P27694): the log2 fold change is 0.029 (inactive).

In the case of RNASEH2A (UniProt O75792), the log2 fold change was -0.111 (inactive).

On to RGS10 (UniProt O43665), for which the log2 fold change was -0.08 (inactive).

In the case of SDHAF2 (UniProt Q9NX18), the log2 fold change is -0.083 (inactive).

For SEPTIN5 (UniProt Q99719), the log2 fold change is -0.017 (inactive).
